Consider 31 compounds from PubChem BioAssay (Tox21).

For experiment [1], the target named is Cytochrome P450 2C19 (Homo sapiens) (UniProt P33261). In words: Cytochrome P450 Family 2 Subfamily C Member 19 (CYP2C19) small molecule antagonists: luciferase reporter qHTS assay (AID 1671197). Also: nearly all actives have a fitted effect of over 65% in size. Also: potency is read from the fitted curve at half-maximal effect. To be noted: P450-Glo CYP2C19 enzyme, luciferin luminescence, 1 h; series mostly up to 115 µM. Summed up: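 Luminescent readout of CYP2C19 activity: luciferin product detected 20 min after adding detection reagent. Before that, compound and enzyme-substrate mix preincubated 10 min at room temperature; NADPH-regenerating system started a 1 h, 37C reaction. Ketoconazole as positive control.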
(In a reporter assay the amount or activity of a reporter protein is the signal.)

In experiment [2] the target is Cytochrome P450 2C9 (Homo sapiens) (UniProt P11712). In words: Cytochrome P450 Family 2 Subfamily C Member 9 (CYP2C9) small molecule antagonists: luciferase reporter qHTS assay (AID 1671198). Also: nearly all actives have a fitted effect of over 50% in size. Also: potency is read from the fitted curve at half-maximal effect. To be noted: P450-Glo CYP2C9 enzyme assay, luciferin luminescence; series mostly up to 115 µM. Summed up: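 CYP2C9 activity was measured with a P450-Glo proluciferin substrate. Enzyme–substrate mix was held with compound for 10 min at room temperature, then NADPH regeneration solution was added for 1 h at 37C. Luciferin product was read as luminescence.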

Experiment [3] has as its target Cytochrome P450 1A2 (Homo sapiens) (UniProt P05177). As to the kind of experiment: Cytochrome P450 Family 1 Subfamily A Member 2 (CYP1A2) small molecule antagonists: luciferase reporter qHTS assay (AID 1671199). Also: nearly all actives have a fitted effect of over 50% in size. Also: potency is read from the fitted curve at half-maximal effect. To be noted: P450-Glo CYP1A2 enzyme, luciferin luminescence, 1 h; series mostly up to 115 µM. Summed up: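 Compounds were incubated with CYP1A2 and a luminogenic proluciferin substrate for 10 min at room temperature before the reaction was started with NADPH regeneration solution. After 1 h, detection reagent was added and light output, proportional to CYP activity, was recorded.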

For experiment [4], the target named is Voltage-gated inwardly rectifying potassium channel KCNH2 (Homo sapiens) (UniProt Q12809). As to the kind of experiment: Human Ether-a-go-go-Related Gene (hERG) channel small molecule antagonists: fluorescence cell-based qHTS assay (AID 1671200). Also: nearly all actives have a fitted effect of over 50% in size. Also: potency is read from the fitted curve at half-maximal effect.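 As to activity change, negative = inhibition: hERG-expressing U2OS cells given a thallium stimulus after FluxOR II dye loading.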 To be noted: hERG-U2OS cells, FluxOR thallium flux fluorescence; series mostly up to 76.8 µM. Summed up:
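hERG-U2OS cells plated overnight at 37 C, loaded with FluxOR II dye 1 h at RT in dark; after 10 min, thallium stimulus added. Fluorescence (480/540 nm) read kinetically for 2 min at 1 s intervals.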

The target of experiment [5] is Cytochrome P450 3A4 (Homo sapiens) (UniProt P08684). In words: Cytochrome P450 Family 3 Subfamily A Member 4 (CYP3A4) small molecule antagonists: luciferase reporter qHTS assay (AID 1671201). Also: nearly all actives have a fitted effect of over 50% in size. To be noted: P450-Glo CYP3A4 enzyme, luciferin luminescence, 1 h; series mostly up to 115 µM. Summed up:
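P450-Glo CYP3A4 luminescent assay: compounds preincubated 10 min at room temperature with enzyme and proluciferin substrate, NADPH regeneration added, 1 h room-temperature reaction, stopped with luciferin detection reagent; luminescence read after 20 min. Ketoconazole positive control.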

Each structure is given as a SMILES string. Several values for one entry are separate records, joined by “and”; a condition that tells them apart may be missing. Equal entries are not always repeated. Inconclusive results are not listed. More than one record can exist for a structure, and the calls need not agree. Activity calls are given as the source filed them. Calls follow the shape of the dose curve; as a rule, active = well fitted curve in the direction sought with a large enough effect in the repeat runs; inconclusive = weak or mixed curves; inactive = no such curve, though single readings can be large; an effect the other way counts as inactive or inconclusive.
% is scaled to controls: 0 for no effect and ±100 for the full control effect.

Sequence of Cytochrome P450 2C19 (Homo sapiens) (P33261 whole entry, looked up): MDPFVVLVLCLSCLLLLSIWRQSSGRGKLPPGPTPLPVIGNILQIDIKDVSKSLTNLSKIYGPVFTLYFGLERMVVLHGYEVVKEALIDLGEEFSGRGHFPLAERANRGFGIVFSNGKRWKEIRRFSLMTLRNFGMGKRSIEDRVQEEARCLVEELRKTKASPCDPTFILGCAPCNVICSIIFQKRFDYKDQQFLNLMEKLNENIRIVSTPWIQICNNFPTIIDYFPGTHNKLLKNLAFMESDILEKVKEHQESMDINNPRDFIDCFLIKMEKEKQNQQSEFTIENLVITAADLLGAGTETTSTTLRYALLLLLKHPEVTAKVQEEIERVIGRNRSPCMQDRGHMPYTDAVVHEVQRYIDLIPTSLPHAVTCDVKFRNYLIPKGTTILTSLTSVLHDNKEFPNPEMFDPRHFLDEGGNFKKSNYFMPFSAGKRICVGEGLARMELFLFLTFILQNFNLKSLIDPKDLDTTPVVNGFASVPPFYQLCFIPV
Sequence of Cytochrome P450 2C9 (Homo sapiens) (P11712 whole entry, looked up): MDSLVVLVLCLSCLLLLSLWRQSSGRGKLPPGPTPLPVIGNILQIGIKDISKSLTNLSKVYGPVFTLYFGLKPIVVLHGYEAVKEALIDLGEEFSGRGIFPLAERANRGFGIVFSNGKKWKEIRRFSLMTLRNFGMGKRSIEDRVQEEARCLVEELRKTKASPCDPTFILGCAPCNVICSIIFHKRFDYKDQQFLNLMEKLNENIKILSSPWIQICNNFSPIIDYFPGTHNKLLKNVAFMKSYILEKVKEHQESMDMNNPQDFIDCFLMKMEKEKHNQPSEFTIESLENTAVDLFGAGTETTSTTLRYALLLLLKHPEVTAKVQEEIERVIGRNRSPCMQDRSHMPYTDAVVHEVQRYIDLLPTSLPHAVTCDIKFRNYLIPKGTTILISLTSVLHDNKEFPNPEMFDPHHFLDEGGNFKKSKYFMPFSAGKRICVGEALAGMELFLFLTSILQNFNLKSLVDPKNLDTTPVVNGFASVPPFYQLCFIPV
Sequence of Cytochrome P450 1A2 (Homo sapiens) (P05177 whole entry, looked up): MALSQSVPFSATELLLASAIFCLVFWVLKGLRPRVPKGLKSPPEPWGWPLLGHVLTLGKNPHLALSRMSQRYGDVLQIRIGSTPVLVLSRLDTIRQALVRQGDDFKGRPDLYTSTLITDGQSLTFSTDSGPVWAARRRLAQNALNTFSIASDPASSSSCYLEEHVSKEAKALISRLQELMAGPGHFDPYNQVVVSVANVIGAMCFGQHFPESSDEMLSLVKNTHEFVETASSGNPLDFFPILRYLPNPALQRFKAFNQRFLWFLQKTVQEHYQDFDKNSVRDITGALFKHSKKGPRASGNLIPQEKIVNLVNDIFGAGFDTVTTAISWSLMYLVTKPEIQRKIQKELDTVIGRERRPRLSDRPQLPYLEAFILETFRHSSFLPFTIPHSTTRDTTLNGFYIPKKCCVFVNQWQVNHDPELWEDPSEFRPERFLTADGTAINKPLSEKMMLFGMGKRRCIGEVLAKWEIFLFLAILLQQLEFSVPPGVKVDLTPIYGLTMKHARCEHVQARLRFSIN
Sequence of Voltage-gated inwardly rectifying potassium channel KCNH2 (Homo sapiens) (Q12809 whole entry, looked up): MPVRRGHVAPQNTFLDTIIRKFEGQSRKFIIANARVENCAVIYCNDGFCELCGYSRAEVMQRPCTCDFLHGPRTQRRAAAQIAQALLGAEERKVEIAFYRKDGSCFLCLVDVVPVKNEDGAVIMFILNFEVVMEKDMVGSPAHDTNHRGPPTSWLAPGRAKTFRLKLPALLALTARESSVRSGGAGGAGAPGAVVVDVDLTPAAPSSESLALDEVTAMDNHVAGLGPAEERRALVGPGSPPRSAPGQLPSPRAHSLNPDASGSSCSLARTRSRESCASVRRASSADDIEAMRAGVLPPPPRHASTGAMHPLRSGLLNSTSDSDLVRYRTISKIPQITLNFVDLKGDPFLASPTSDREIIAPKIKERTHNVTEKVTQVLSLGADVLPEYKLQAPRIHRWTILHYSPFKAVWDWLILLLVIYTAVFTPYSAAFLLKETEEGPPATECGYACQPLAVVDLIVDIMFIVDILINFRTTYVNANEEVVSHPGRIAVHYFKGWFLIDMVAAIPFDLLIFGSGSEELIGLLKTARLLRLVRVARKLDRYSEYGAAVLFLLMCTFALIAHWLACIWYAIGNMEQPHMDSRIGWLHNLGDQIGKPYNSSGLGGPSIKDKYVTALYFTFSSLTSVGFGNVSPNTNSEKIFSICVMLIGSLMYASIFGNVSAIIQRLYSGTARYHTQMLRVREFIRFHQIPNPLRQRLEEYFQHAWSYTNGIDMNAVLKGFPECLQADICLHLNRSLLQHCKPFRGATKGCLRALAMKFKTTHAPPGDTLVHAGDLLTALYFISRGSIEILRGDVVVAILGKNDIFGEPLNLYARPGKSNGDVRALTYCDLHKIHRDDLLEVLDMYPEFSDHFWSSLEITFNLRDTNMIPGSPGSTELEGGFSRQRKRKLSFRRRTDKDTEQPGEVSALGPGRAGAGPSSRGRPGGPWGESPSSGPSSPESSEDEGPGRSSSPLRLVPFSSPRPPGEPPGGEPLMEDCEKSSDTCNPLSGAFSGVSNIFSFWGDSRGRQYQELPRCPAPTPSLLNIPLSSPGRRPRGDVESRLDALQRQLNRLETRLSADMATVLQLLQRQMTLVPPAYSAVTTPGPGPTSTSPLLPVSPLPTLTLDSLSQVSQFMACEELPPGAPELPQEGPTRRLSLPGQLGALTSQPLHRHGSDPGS
Sequence of Cytochrome P450 3A4 (Homo sapiens) (P08684 whole entry, looked up): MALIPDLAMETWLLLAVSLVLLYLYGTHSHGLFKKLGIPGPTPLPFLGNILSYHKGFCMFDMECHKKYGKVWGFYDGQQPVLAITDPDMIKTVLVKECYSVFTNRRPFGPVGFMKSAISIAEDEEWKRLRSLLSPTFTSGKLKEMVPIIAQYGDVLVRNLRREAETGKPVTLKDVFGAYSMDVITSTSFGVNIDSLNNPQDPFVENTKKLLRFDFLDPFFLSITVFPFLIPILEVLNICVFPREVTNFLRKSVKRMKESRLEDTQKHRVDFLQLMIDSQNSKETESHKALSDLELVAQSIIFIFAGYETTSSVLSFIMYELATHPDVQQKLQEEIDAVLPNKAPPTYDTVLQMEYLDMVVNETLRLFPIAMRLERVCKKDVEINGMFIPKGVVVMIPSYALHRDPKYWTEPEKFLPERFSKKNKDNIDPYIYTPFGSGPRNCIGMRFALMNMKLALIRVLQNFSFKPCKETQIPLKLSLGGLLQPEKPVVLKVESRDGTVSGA

On to `CCOC(=O)/C=C\C(=O)OCC`, for which the Potency in experiment [1] is 72.3 µM (active) and inactive. Moreover, the Potency result in experiment [2], in experiment [3] and in experiment [4] was “inactive” each time.
Regarding `CC1Cc2ccccc2N1NC(=O)c1ccc(Cl)c(S(N)(=O)=O)c1` (configuration not stated), the Potency result in experiment [1], in experiment [2] and in experiment [3] was “inactive” in each case.
Take `CCC(C)C=O` (configuration not stated): in experiment [1], the Potency was 39.9 µM (active) and inactive. For the same compound, the Potency entry in experiment [2] and in experiment [3] was “inactive” each time.
Take `CCCCC/C=C\C/C=C\CCCCCCCC(=O)OC`: the Potency in experiment [1] is 55.8 µM (active) and 11.2 µM (active); in experiment [2] it was 35.2 µM (active) and 7.96 µM (active); in experiment [3] it was 35.6 µM (active).
On to `CC1CC(OC(=O)c2ccccc2O)CC(C)(C)C1` (configuration not stated), for which the Potency result in experiment [1] is “inactive”. In addition, the Potency entry was “inactive and 44.8 µM (active)” in experiment [2]; “inactive and 27.5 µM (active)” in experiment [3].
As for `CN(C)c1cccc(O)c1`, the Potency in experiment [1] was 2.56 µM (active) and 3.56 µM (active); in experiment [2], 16.1 µM (active) and 12.6 µM (active); in experiment [3], 32.2 µM (active) and 31.7 µM (active). Moreover, the Potency result in experiment [4] was “inactive”.
As for `CC(C)n1c(/C=C/[C@@H](O)C[C@@H](O)CC(=O)O)c(-c2ccc(F)cc2)c2ccccc21`, in experiment [1], the Potency result was “inactive”.
On to `O=C(Cl)c1c(Cl)c(Cl)c(C(=O)Cl)c(Cl)c1Cl`, for which the Potency result in experiment [1], in experiment [2], in experiment [3] and in experiment [4] was “inactive” in each case.
Consider `CN(CCOc1ccc(CC2SC(=O)NC2=O)cc1)c1ccccn1` (configuration not stated), for which the Potency entry in experiment [1], in experiment [3] and in experiment [4] was “inactive” each time. Besides, in experiment [2], the Potency is 62.9 µM (active) and inactive.
As for `Oc1c(Cl)cc(Cl)c(Cl)c1Cl`, the Potency entry in experiment [1] was “inactive”. The Potency in experiment [2] was 39.1 µM (active) and 28.3 µM (active); in experiment [3], 62 µM (active) and 63.3 µM (active).
As for `Cc1ccc(C(=O)O)o1`, the Potency entry in experiment [1], in experiment [2], in experiment [3] and in experiment [4] was “inactive” each time.
`C=C(C)C(=O)OCCCCCCCCCCCC`: the Potency result in experiment [1], in experiment [2], in experiment [3] and in experiment [4] was “inactive” each time.
Take `CC#C[C@]1(O)CC[C@H]2[C@@H]3CCC4=CC(=O)CCC4=C3[C@@H](c3ccc(N(C)C)cc3)C[C@@]21C`: the Potency in experiment [1] was 20 µM (active); in experiment [2], 2.24 µM (active) and 2.75 µM (active). For the same compound, the Potency entry in experiment [3] is “inactive”.
For `O=c1c(-c2ccc(O)cc2)coc2cc(O)ccc12`, the Potency in experiment [1] is 49.8 µM (active); in experiment [2], 280 nM (active) and 159 nM (active); in experiment [3], 31.4 µM (active) and 39.9 µM (active).
Take `Cc1ccc(C)c(C)c1`: the Potency entry in experiment [1], in experiment [2] and in experiment [4] was “inactive” throughout. Also, in experiment [3], the Potency result is “inactive and 29.6 µM (active)”.
Turning to `CCCCCCOC(C)=O`, the Potency result in experiment [1], in experiment [2] and in experiment [3] was “inactive” each time.
For the compound `Cc1cc(Cc2ccc(N)c(C)c2)ccc1N`, the Potency in experiment [1] is 3.56 µM (active) and 5.03 µM (active); in experiment [2], 6.33 µM (active) and 25.2 µM (active); in experiment [3] it was 6.33 µM (active) and 14.2 µM (active).
Take `O=C1O[C@H](CO)[C@@H](O)[C@H](O)[C@H]1O`: the Potency entry in experiment [1], in experiment [2], in experiment [3] and in experiment [4] was “inactive” throughout.
In the case of `Nc1cc(-c2ccncc2)c[nH]c1=O`, the Potency in experiment [1] is 8.94 µM (active) and 3.89 µM (active); in experiment [2], 14.2 µM (active) and 12.3 µM (active); in experiment [3], 35.6 µM (active).
For `CC1=CC[C@H]2C[C@@H]1C2(C)C`, the Potency entry in experiment [1], in experiment [2] and in experiment [3] was “inactive” in each case.
As for `CCCCC(CC)COC(=O)/C=C\C(=O)OCC(CC)CCCC` (configuration not stated), the Potency in experiment [1] is 39.9 µM (active) and 71 µM (active); in experiment [2] it was 39.9 µM (active); in experiment [3], 35.6 µM (active). The Potency result in experiment [4] was “inactive”.
In the case of `Oc1ccc2ccccc2c1N=Nc1ccccc1`, the Potency was 31.7 µM (active) in experiment [1]; 11.2 µM (active) and 14.2 µM (active) in experiment [2]; 356 nM (active) and 2.52 µM (active) in experiment [3]. For the same compound, in experiment [4], the Potency result is “inactive”.
Regarding `O=C(O)c1ccc([N+](=O)[O-])cc1`, the Potency entry in experiment [1], in experiment [2] and in experiment [3] was “inactive” throughout.
With `OC[C@@H](O)[C@H](O)[C@H](O)[C@@H](O)CO`, the Potency result in experiment [1], in experiment [2] and in experiment [3] was “inactive” in each case.
In the case of `C=CC(=O)OCCCCCCCC(C)C`, the Potency result in experiment [1], in experiment [2] and in experiment [3] was “inactive” in each case.
In the case of `CCOC(=O)[C@H](CCc1ccccc1)N[C@@H](C)C(=O)N1Cc2ccccc2C[C@H]1C(=O)O`, the Potency in experiment [1] was 35.8 µM (active) and inactive; in experiment [2], 8.02 µM (active) and 12.3 µM (active). For the same compound, the Potency result in experiment [3] and in experiment [4] was “inactive” each time.
Consider `CC1=C(CC(=O)O)c2cc(F)ccc2/C1=C\c1ccc(S(C)=O)cc1` (configuration not stated), for which the Potency in experiment [1] was 7.96 µM (active) and 8.71 µM (active); in experiment [2], 50.2 µM (active) and inactive; in experiment [3], 35.6 µM (active).
Turning to `CCCCC(CC)COC(C)=O` (configuration not stated), the Potency result in experiment [1], in experiment [2], in experiment [3] and in experiment [4] was “inactive” throughout.
As to `NCCNCCNCCNCCN`, in experiment [1], the Potency is 63 µM (active). For the same compound, the activity change, negative = inhibition in experiment [1] is 36.2% [at 10.5 µM] (inactive); in experiment [2], 8.07% [at 10.5 µM] (inactive); in experiment [3] it was 8.65% [at 10.5 µM] (inactive). Further, the Potency entry in experiment [5] is “inactive”.
Consider `CC1(C)O[C@@H]2C[C@H]3[C@@H]4C[C@H](F)C5=CC(=O)CC[C@]5(C)[C@H]4[C@@H](O)C[C@]3(C)[C@]2(C(=O)CO)O1`, for which the Potency entry in experiment [1], in experiment [2], in experiment [3] and in experiment [4] was “inactive” in each case.
Take `CCCCCCCCCCCCN`: the Potency in experiment [1] was 4.02 µM (active) and 633 nM (active) and 2.56 µM (active); in experiment [2] it was 22.6 µM (active) and 6.33 µM (active) and 32.2 µM (active); in experiment [3] it was 16 µM (active) and 2.83 µM (active) and 9.08 µM (active); in experiment [4], “inactive and 12.3 µM (active)”.
